Measured values taken from PubChem BioAssay (NCATS).
Records with an inconclusive call do not appear. A number with no mark means an inactive call. Calls come from the whole dose curve; as a rule, active = well fitted inhibition curve with a large enough effect; inconclusive = small, poorly fitted or top-dose-only effect; inactive = flat fitted curve, though single readings scatter.

target: Calcium and integrin-binding protein 1 (Homo sapiens) (UniProt Q99828); experiment: Primary qHTS for Identification of Calcium Integrin Binding Protein 1 (CIB1) Competitor (AID 1508620); conditions: CIB1-GST / FITC-alphaIIb peptide fluorescence polarization; series mostly up to 114 µM; activity change, negative = inhibition: at the top concentration; note: top concentration of the series differs between compounds
Summary of the method: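 Fluorescence polarization competition: GST-tagged CIB1 (1 uM final) preincubated with compound 15 min at room temperature, then FITC-labelled alphaIIb peptide (100 nM final) added. After 15 min at room temperature, polarization read at Ex 480/Em 540.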
% is set by controls: 0 for no effect and ±100 for the full control effect.

Calcium and integrin-binding protein 1 (Homo sapiens), sequence (Q99828 whole entry, looked up): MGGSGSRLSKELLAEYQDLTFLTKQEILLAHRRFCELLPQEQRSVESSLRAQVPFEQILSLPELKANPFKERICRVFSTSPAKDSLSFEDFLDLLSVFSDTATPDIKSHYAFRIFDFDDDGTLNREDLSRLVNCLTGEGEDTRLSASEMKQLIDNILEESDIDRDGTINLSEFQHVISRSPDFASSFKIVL

Going from `COC1=CC(=O)CC(C)C12Oc1cc(OC)cc(O)c1C2=O` (centres undefined) to `CN(C)c1ccc2c(c1)OC(N)=C(C#N)C2c1cccc(C(F)(F)F)c1` (centres undefined), the “activity change, negative = inhibition” value rises from 0.289% to 61.9%.

Going from `C[C@H](CCC(=O)O)[C@H]1CC[C@H]2[C@@H]3C[C@H](O)[C@@H]4C[C@H](O)CC[C@]4(C)[C@H]3CC[C@]12C` to `CC1(C(=O)O)CCCC2(C)C3CCC4CC3(CCC12)CC4=O` (centres undefined), the “activity change, negative = inhibition” value rises from 0.928% to 3.97%.

Compared with `CC(=O)CC1CCC(C(C)C(=O)OCC(O)CO)O1` (centres undefined), `CC(C)[C@H]1CC[C@@]2(O)COC(=O)[C@H]2[C@@H]1/C=C(\CO)C(=O)O` is higher in “activity change, negative = inhibition” value: -5.53% for the first, 4.09% for the second.

Going from `C#CC[C@H](c1nc2cc(Cl)ccc2c(=O)n1Nc1ccccc1)N(CCCN)C(=O)c1cccc(Cl)c1F` to `CCCOc1ccc(-c2nc(OC)c3ccccc3n2)cc1`, the “activity change, negative = inhibition” value rises from 0.94% to 3.62%.

First: C[C@H](NC(c1cccc(C[P+](=O)O)c1)[C@H](C)O)c1ccc(Cl)c(Cl)c1 (some centres undefined)
Second: O=C(Nc1ccn[nH]1)c1c(F)cccc1F
The “activity change, negative = inhibition” value of the first is higher: 2.14% for the first, -1.55% for the second.

In the case of `CC(C)C1=CC2C(CC[C@]2(C)O)[C@](C)(O)CC1` (some centres undefined), the “activity change, negative = inhibition” value is reported as 1.2%.

First: CC12CCC(OC3OC(CO)C(O)C(OC4OC(CO)C(O)C(O)C4O)C3O)CC1CCC1C2CCC2(C)/C(=C3/COC(=O)C3)CCC12O (centres undefined)
Second: C=C(C)C1CCC2(C(=O)O[C@@H]3O[C@H](CO[C@@H]4O[C@H](CO)[C@@H](O)[C@H](O)[C@H]4O)[C@@H](O)[C@H](O[C@@H]4O[C@@H](C)[C@H](O)[C@@H](O)[C@H]4O)[C@H]3O)CCC3(C(=O)O)C(CCC4C5(C)CCC(O)C(C)(C)C5CCC43C)C12 (some centres undefined)
The “activity change, negative = inhibition” value of the first is lower: -0.572% [at 30.2 µM] for the first, 5.02% [at 30.2 µM] for the second.

First: CN[C@H](CC(C)C)C(=O)N[C@H]1C(=O)N[C@@H](CC(N)=O)C(=O)N[C@H]2C(=O)N[C@H]3C(=O)N[C@H](C(=O)N[C@H](C(=O)O)c4cc(O)cc(O)c4-c4cc3ccc4O)[C@H](O[C@H]3C[C@](C)(N)[C@@H](O)[C@H](C)O3)c3ccc(c(Cl)c3)Oc3cc2cc(c3O[C@@H]2O[C@H](CO)[C@@H](O)[C@H](O)[C@H]2O[C@H]2C[C@](C)(NCc3ccc(-c4ccc(Cl)cc4)cc3)[C@@H](O)[C@H](C)O2)Oc2ccc(cc2Cl)[C@H]1O
Second: CC(=O)O[C@@H]1[C@@H](OC(=O)/C=C/c2ccccc2)[C@@H](OC(C)=O)[C@H](O[C@H]2[C@@H]3C=CO[C@@H](O[C@@H]4O[C@H](CO)[C@@H](O)[C@H](O)[C@H]4O)[C@@H]3[C@@]3(CO)O[C@@H]23)O[C@H]1C
The “activity change, negative = inhibition” value of the first is higher: 2.49% [at 30.2 µM] for the first, -2.72% [at 30.2 µM] for the second.

Compared with `CC1(C)CC[C@]2(C(=O)O[C@@H]3O[C@H](CO)[C@@H](O)[C@H](O)[C@H]3O)CC[C@]3(C)C(=CCC4[C@@]5(C)C[C@@H](O)[C@H](O)C(C)(C)C5[C@H](O)C[C@]43C)[C@@H]2[C@@H]1O` (some centres undefined), `CC1OC(OC2CCC3(C)C(CCC4(C)C3CC=C3C5CC(C)(C)CCC5(C(=O)OC5OC(CO)C(O)C(O)C5O)CCC34C(=O)O)C2(C)C)C(O)C(O)C1O` (centres undefined) is higher in “activity change, negative = inhibition” value: 0.937% [at 30.2 µM] for the first, 3.19% [at 30.2 µM] for the second.

Going from `C[C@@H]1C[C@H]2O[C@@H]2/C=C\C=C\C(=O)Cc2c(Cl)c(O)cc(O)c2C(=O)O1` to `CC(=O)O[C@@H]1C[C@@H](OC(C)=O)C(C)(C)/C=C/[C@H](C)[C@H](OC(C)=O)[C@@]2(O)C[C@H](C)[C@H](OC(=O)c3ccccc3)[C@@H]2/C=C/1C`, the “activity change, negative = inhibition” value rises from -11.2% [at 30.2 µM] to 0.21% [at 30.2 µM].

Going from `CC(=O)OC1CC2(C)C3=CCC4(C)C5C(O)C(O)C(C(C)C)C5(C)CCC4(C)C3CCC2C(C)(C)C1OC1OC(CO)C(O)C(O)C1O` (centres undefined) to `CC1OC(OC2C(OC3C(O[C@H]4CC[C@@]5(C)C(CC[C@]6(C)C5C(=O)C=C5C7CC(C)(C)CC(O)[C@]7(C)CC[C@]56C)C4(C)C)OC(C(=O)O)C(O)C3O)OCC(O)C2O)C(O)C(O)C1O` (some centres undefined), the “activity change, negative = inhibition” value rises from -2.17% [at 30.2 µM] to 4.47% [at 30.2 µM].

First: C=C1[C@H](OC(C)=O)[C@H]2[C@@H](OC(C)=O)[C@](C)(OC(C)=O)C[C@]2(OC(C)=O)C(=O)[C@H](C)/C=C/C(C)(C)C(=O)[C@H](OC(=O)C(C)CC)[C@H]1OC(C)=O (some centres undefined)
Second: CC1CC2OC3(OC2C(C)(C)O)C1C1(C)CCC24CC25CCC(O[C@@H]2OC[C@@H](O)[C@H](O)[C@H]2O)C(C)(C)C5CC=C4C1(C)C3O (some centres undefined)
The “activity change, negative = inhibition” value of the first is higher: 4.57% [at 30.2 µM] for the first, 1.42% [at 30.2 µM] for the second.

Compared with `CC1(C)C2CC(OC3OC(COC4OCC(O)(CO)C4O)C(O)C(O)C3O)C1(C)CC2O` (centres undefined), `CC(O)/C=C/C1(O)C(C)C(O[C@@H]2O[C@H](CO)[C@@H](O)[C@H](O)[C@H]2O)C(O)CC1(C)C` (some centres undefined) is higher in “activity change, negative = inhibition” value: -3.88% [at 57.7 µM] for the first, 3.47% [at 57.7 µM] for the second.

Going from `C=CC(C)(C)c1[nH]c2ccccc2c1C[C@@H]1NC(=O)[C@H](Cc2c[nH]c3ccccc23)NC1=O` to `CCC1=CC2CN(C1)Cc1c([nH]c3ccccc13)[C@@](C(=O)OC)(c1cc3c(cc1OC)N(C)[C@H]1[C@@](O)(C(=O)OC)[C@H](OC(C)=O)[C@]4(CC)C=CCN5CC[C@]31[C@@H]54)C2` (some centres undefined), the “activity change, negative = inhibition” value rises from -7.02% [at 57.7 µM] to 0.993% [at 57.7 µM].

Compared with `COC(=O)CCC(=O)OC[C@]1(C)CCC[C@@]2(C)C3CC[C@]4(C)C=CC3(CCC12)C4` (some centres undefined), `C=C[C@]1(C)C=C2CCC3C(C)(CCC[C@@]3(C)C(=O)O)C2CC1` (some centres undefined) is lower in “activity change, negative = inhibition” value: 5.12% [at 57.7 µM] for the first, 2.03% [at 57.7 µM] for the second.

First: OC[C@H]1O[C@@H](O[C@H]2[C@H](OCCc3ccccc3)O[C@H](CO)[C@@H](O)[C@@H]2O)[C@H](O)[C@@H](O)[C@@H]1O
Second: CC1(O)CC(O)C2(O)C=COC(O[C@@H]3O[C@H](CO)[C@@H](O)[C@H](O)[C@H]3O)C12 (some centres undefined)
The “activity change, negative = inhibition” value of the first is higher: 0.664% [at 57.7 µM] for the first, -2.64% [at 57.7 µM] for the second.

Compared with `O=C(/C=C/c1ccc(O)cc1)OC1[C@H](O)CC(O)(C(=O)O)C[C@H]1O` (some centres undefined), `CCC(O)(C(=O)OCc1ccccc1NC(=O)CCC(=O)O)C(C)O` (centres undefined) is higher in “activity change, negative = inhibition” value: -1.9% [at 57.7 µM] for the first, -1.78% [at 57.7 µM] for the second.

First: CCCC(=O)O[C@@H]1[C@@H]2[C@@H](OC(C)=O)[C@]3(C)C(=O)[C@H]4[C@@H](OC(C)=O)C(C)(C)C[C@H]4[C@]3(C)C(=O)[C@@]2(OC(C)=O)C[C@@H]1C
Second: C/C=C(/COC(=O)/C(C)=C/C)C(=O)OC(CC)c1ccc(OC)c(OC)c1 (centres undefined)
The “activity change, negative = inhibition” value of the first is lower: 1.92% [at 57.7 µM] for the first, 2.71% [at 57.7 µM] for the second.

Going from `COc1c2ccoc2cc2oc(CO[C@@H]3O[C@H](CO)[C@@H](O)[C@H](O)[C@H]3O)cc(=O)c12` to `CC(C)(O)CC(CO)NC(=O)CC(O)CC(=O)Cc1ccccc1` (centres undefined), the “activity change, negative = inhibition” value falls from 0.683% [at 57.7 µM] to -15.6% [at 57.7 µM].

First: COC1CC(O[C@H]2CC[C@@]3(C)C(CCC4C3[C@H](OC(C)=O)[C@@H](OC(=O)/C=C/c3ccccc3)[C@]3(C)C(C(C)=O)CC[C@]43O)C2)OC(C)C1OC1CC(OC)C(OC2CC(OC)C(OC3OC(C)C(OC4OC(CO)C(O)C(O)C4O)C(OC)C3O)C(C)O2)C(C)O1 (some centres undefined)
Second: C[C@@H]1O[C@@H](O[C@H]2[C@H](O[C@H]3CC[C@@]4(C)C(CC[C@]5(C)C4CC=C4[C@@H]6CC(C)(C)CC[C@]6(C(=O)O[C@@H]6OC[C@H](O)[C@H](O)[C@H]6O[C@@H]6O[C@@H](C)[C@H](O[C@@H]7O[C@H](CO)[C@@H](O)[C@H](O)[C@H]7O)[C@H](O)[C@H]6O)[C@H](O)C[C@]45C)C3(C)C)O[C@H](CO)[C@@H](O[C@@H]3OC[C@@H](O)[C@H](O)[C@H]3O)[C@@H]2O)[C@H](O)[C@H](O)[C@H]1O (some centres undefined)
The activity change, negative = inhibition of the first is higher: 3.75% [at 12.4 µM] for the first, -1.57% [at 12.4 µM] for the second.
